Source: PubChem BioAssay (NCI)
Several values for one entry are separate records, joined by “and”; a condition that tells them apart may be missing. Identical values can stand only once. Compounds without any hit were thinned out: in the full panel of roughly 83,000, 20% have a hit.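 Compound tested at a single concentration for 48 hours in 96-well plates; a percent growth value below 10 was scored as active.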 A number with no mark means an inactive call. Activity calls are given as the source filed them.

These compounds were tested on MDA-MB-468 breast (assay: NCI-60 one-dose screen, 48 h (100 = growth as untreated, 0 = no growth, -100 = all killed)). Settings: 10 µM unless noted.

Row | Compound | growth
1 | Cc1cc(O)cc2c1[C@H]1CC[C@]3(C)[C@@H](O)CC[C@H]3[C@@H]1C=C2 | 96.8%
2 | O=C1Nc2c(ccc(Cl)c2Cl)/C1=C/c1ccccn1 | 50.6%
3 | COc1ccc(NC(=O)c2ccc(-c3ccccc3)cc2)c(C(N)=O)c1 | 109%
4 | CC(CCCC(=O)O)c1ccoc1 (stereo not given) | 119%
5 | COc1cccc2cc(-c3cc4ccccc4[nH]3)c(=NC(=O)c3ccc(Cl)cc3)oc12 | 75%
6 | CCOC(=O)Nc1ccc(-c2ccc3c(c2)NC(=O)/C3=C\c2ccc[nH]2)cc1 | -8.48% (active)
7 | C#CCOc1ccc2ncnc(Nc3ccc(NC(=O)CCl)cc3)c2c1 | -57.7% (active)
8 | O=C(c1ccncc1)N1N=C(c2ccc(Cl)cc2)C[C@H]1c1cn(-c2ccccc2)nc1-c1ccccc1 | 88.5%
9 | Cc1nc(Nc2cn[nH]c2C(=O)Nc2ccc(CN3CCN(C)CC3)cc2)c2ccsc2n1 | 104%
10 | COc1cc2cc(Oc3ccc(NC(=O)Nc4ccc(Cl)c(C(F)(F)F)c4)cc3)c(C)nc2cc1OC | -42.7% (active)
11 | COc1ccc(-c2[nH]ncc2/C=C/c2cc(C(F)(F)F)[nH]c(=O)n2)cc1 | 96.1%
12 | CN1CCN(c2ccc(Nc3nc(NCCNS(=O)(=O)c4ccc(Cl)cc4)c4sccc4n3)cc2)CC1 | 93%
13 | Cc1ccc(NC(=O)N[C@@H](Cc2cc(F)cc(F)c2)C(=O)N[C@@H]2C(=O)N3CCC[C@H]3C(=O)N3CCCC[C@H]3C(=O)N[C@@H](C)C(=O)N3C[C@H](C)C[C@H]3C(=O)O[C@H]2C)cc1 | 5.99% (active)
14 | Cc1nc2c(nnn2-c2ccccc2)c2nc(-c3ccccc3)oc(=O)c12 | 110%
15 | CC1Cc2c(Cl)ncnc2N(C)c2ccc(O)cc21 (stereo not given) | -6.93% (active)
16 | CNC(=O)c1cc(Oc2ccc3nc(NC(=O)Nc4ccc(CN5CCOCC5)c(C(F)(F)F)c4)sc3c2)ccn1 | -17.2% (active)
17 | COc1c(O)cc2c(c1CC=C(C)C)OC(=O)c1c(cc(O)c(CC=C(C)C)c1O)O2 | 27.9%
18 | CCCCC(CC)COC(=O)C[N+](C)(C)CCOC(c1ccccc1)c1ccccc1 (stereo not given) | -39% (active)
19 | O=C1CCC(c2c(O)cc(O)c3c(=O)c(O)c(-c4ccc(O)c(O)c4)oc23)N1 (stereo not given) | 108%
20 | COc1cc2cn3c4ccc(O)cc4nc(N)c3c2cc1OC | -32.3% (active)

Row | Compound | growth
21 | Oc1ccc(O)c(-c2ccccc2)c1 | 33.2%
22 | N#C/C(=C\c1ccc(Br)cc1)c1cc2ccccc2[nH]1 | 82.8%
23 | COc1cc(-c2cc(/C=C3\C(=O)Nc4cc(Cl)ccc43)[nH]n2)cc(OC)c1OC | 58.3%
24 | Brc1ccc(-c2cnc3nonc3n2)cc1 | 50.1%
25 | COc1ccc(-c2csc(NC(=O)CSc3nc(C)cc(=O)[nH]3)n2)cc1 | 118%
26 | COc1ccc(/C=C2\CCCC3=C2N=C2SC(C)=CN2C3c2ccc(OC)cc2)cc1 (stereo not given) | 85.1%
27 | Cc1cc(O)cc(-c2c(-c3ccnc(-c4cccnc4)c3)cnn2C)c1 | 48.1%
28 | Brc1ccc2c(c1)c(-c1nc(-c3c[nH]c4ncccc34)cs1)cn2CCCN1CCCCC1 | -15% (active)
29 | CCCC(F)C(=O)O (stereo not given) | 108%
30 | CCOC(=O)c1ccc(NC(=O)CCCN(CC)CC)cc1 | 115%
31 | CCCCCCCCCCCCCCCCNc1ccccc1 | 108%
32 | O=C(CCc1nnc(Cn2cncn2)o1)c1nc2ccccc2[nH]1 | 104%
33 | COc1ccc(/C=C2\CCCC3C2=Nc2ccccc2NC3c2ccc(OC)cc2)cc1 (stereo not given) | 43.6%
34 | O=C(Nc1ccccc1Cl)Oc1ccc2ccccc2c1 | 104%
35 | Cc1ccc(S(=O)(=O)N(C)CCCCCC(=O)O)cc1 | 108%
36 | COc1cc(-c2csc(NC(=O)Nc3cc(C(F)(F)F)cc(C(F)(F)F)c3)n2)cc(OC)c1OC | 4.77% (active)
37 | O=[N+]([O-])c1ccc(Oc2ccccc2)cc1 | 103% and 113%
38 | O=C(c1ccccc1)c1ccc(Cl)c([N+](=O)[O-])c1 | 77.7%
39 | O=C(/C=C/c1ccc[nH]1)c1ccc(-n2ccc(C(F)(F)F)n2)c(F)c1 | 60.4%
40 | O=C1OCC2=C1C(c1cccc(F)c1)c1cc3c(cc1N2CCO)CCC3 (stereo not given) | -5.09% (active)
